# Measurements: the supplement of paper PMC11732987, “Enantioselective OTUD7B fragment discovery through chemoproteomics screening and high-throughput optimisation” (Communications Chemistry, 2025)
# Values without a mark were called inactive.
# Tests used:
# Experiment in all cases: log2 ratio of Biotin-Ahx-Ub-VS probe labelling (fragment/DMSO); higher = less target engagement (more negative = stronger competition), active = hit call of the paper (q ≤ 0.05, log2 ratio ≤ -1)
# Conditions in all cases: compound concentration: 200 uM; treatment time: 3 h
# USP19 = target: T1, USP19 (UniProt O94966)
# T1 sequence (whole entry): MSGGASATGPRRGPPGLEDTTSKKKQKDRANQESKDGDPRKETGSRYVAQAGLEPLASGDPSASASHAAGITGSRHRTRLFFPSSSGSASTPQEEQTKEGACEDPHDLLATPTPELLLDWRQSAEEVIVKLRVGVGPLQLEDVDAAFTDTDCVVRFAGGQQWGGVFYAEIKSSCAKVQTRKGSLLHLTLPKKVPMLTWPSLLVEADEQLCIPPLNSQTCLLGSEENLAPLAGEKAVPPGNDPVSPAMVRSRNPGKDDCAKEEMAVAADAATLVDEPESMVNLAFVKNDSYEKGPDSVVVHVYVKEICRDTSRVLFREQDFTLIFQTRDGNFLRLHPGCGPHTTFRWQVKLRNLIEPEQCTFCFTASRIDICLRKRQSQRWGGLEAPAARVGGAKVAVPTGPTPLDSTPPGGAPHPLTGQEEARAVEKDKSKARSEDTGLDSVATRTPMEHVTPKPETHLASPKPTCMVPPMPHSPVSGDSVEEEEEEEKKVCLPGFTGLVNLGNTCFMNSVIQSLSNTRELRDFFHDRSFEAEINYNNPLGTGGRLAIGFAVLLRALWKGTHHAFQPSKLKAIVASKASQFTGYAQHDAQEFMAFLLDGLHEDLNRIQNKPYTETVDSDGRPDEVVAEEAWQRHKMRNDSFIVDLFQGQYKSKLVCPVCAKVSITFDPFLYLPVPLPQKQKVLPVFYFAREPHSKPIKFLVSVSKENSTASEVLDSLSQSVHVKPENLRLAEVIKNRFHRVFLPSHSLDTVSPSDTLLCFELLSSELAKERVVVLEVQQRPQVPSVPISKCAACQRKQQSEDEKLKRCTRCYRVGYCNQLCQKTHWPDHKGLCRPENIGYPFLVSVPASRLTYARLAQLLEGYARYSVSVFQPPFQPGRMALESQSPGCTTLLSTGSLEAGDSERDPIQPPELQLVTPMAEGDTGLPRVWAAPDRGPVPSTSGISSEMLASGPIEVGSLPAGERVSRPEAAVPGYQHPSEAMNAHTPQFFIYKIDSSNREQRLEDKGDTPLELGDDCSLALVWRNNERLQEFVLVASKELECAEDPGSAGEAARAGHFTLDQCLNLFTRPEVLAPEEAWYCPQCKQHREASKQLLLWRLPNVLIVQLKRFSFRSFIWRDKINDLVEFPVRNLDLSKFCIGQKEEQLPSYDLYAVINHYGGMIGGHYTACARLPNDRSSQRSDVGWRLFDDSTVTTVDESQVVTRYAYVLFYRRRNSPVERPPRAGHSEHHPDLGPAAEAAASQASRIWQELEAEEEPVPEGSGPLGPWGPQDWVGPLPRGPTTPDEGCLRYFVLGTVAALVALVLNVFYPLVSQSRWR
# Outline: (§1)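 Labelled DUBs from HEK293T lysate were NeutrAvidin-enriched, digested with LysC and trypsin, and run by diaPASEF LC-MS/MS. Before that, each 495 µg sample in Tris/CHAPS/IGEPAL buffer with protease inhibitors was treated in triplicate with fragment at 200 µM or vehicle for 3 h, then with Biotin-Ahx-Ub-VS at 0.5 µM final for 1 h. Values are average log2 ratios of fragment over vehicle by unpaired t-test, based on global-median-normalised Spectronaut label-free quantities from proteins with ≥2 unique peptides.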
# USP22 = target: T2, USP22 (UniProt Q9UPT9)
# T2 sequence (whole entry): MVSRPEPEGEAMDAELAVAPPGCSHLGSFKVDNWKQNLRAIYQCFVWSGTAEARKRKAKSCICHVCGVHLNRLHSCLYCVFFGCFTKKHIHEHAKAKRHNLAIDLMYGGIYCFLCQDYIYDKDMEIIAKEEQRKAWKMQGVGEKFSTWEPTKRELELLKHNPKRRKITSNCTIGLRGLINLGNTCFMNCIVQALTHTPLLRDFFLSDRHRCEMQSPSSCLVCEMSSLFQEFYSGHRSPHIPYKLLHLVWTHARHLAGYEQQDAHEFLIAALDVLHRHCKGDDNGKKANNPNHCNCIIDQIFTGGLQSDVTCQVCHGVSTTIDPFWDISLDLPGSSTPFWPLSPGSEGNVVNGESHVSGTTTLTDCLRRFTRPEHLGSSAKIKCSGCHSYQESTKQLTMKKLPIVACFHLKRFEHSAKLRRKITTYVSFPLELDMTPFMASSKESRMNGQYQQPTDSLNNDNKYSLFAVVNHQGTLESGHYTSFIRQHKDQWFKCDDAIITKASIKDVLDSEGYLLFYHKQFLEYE
# Outline: as §1
# USP24 = USP24 (UniProt Q9UPU5)
# USP24, sequence (Q9UPU5 whole entry): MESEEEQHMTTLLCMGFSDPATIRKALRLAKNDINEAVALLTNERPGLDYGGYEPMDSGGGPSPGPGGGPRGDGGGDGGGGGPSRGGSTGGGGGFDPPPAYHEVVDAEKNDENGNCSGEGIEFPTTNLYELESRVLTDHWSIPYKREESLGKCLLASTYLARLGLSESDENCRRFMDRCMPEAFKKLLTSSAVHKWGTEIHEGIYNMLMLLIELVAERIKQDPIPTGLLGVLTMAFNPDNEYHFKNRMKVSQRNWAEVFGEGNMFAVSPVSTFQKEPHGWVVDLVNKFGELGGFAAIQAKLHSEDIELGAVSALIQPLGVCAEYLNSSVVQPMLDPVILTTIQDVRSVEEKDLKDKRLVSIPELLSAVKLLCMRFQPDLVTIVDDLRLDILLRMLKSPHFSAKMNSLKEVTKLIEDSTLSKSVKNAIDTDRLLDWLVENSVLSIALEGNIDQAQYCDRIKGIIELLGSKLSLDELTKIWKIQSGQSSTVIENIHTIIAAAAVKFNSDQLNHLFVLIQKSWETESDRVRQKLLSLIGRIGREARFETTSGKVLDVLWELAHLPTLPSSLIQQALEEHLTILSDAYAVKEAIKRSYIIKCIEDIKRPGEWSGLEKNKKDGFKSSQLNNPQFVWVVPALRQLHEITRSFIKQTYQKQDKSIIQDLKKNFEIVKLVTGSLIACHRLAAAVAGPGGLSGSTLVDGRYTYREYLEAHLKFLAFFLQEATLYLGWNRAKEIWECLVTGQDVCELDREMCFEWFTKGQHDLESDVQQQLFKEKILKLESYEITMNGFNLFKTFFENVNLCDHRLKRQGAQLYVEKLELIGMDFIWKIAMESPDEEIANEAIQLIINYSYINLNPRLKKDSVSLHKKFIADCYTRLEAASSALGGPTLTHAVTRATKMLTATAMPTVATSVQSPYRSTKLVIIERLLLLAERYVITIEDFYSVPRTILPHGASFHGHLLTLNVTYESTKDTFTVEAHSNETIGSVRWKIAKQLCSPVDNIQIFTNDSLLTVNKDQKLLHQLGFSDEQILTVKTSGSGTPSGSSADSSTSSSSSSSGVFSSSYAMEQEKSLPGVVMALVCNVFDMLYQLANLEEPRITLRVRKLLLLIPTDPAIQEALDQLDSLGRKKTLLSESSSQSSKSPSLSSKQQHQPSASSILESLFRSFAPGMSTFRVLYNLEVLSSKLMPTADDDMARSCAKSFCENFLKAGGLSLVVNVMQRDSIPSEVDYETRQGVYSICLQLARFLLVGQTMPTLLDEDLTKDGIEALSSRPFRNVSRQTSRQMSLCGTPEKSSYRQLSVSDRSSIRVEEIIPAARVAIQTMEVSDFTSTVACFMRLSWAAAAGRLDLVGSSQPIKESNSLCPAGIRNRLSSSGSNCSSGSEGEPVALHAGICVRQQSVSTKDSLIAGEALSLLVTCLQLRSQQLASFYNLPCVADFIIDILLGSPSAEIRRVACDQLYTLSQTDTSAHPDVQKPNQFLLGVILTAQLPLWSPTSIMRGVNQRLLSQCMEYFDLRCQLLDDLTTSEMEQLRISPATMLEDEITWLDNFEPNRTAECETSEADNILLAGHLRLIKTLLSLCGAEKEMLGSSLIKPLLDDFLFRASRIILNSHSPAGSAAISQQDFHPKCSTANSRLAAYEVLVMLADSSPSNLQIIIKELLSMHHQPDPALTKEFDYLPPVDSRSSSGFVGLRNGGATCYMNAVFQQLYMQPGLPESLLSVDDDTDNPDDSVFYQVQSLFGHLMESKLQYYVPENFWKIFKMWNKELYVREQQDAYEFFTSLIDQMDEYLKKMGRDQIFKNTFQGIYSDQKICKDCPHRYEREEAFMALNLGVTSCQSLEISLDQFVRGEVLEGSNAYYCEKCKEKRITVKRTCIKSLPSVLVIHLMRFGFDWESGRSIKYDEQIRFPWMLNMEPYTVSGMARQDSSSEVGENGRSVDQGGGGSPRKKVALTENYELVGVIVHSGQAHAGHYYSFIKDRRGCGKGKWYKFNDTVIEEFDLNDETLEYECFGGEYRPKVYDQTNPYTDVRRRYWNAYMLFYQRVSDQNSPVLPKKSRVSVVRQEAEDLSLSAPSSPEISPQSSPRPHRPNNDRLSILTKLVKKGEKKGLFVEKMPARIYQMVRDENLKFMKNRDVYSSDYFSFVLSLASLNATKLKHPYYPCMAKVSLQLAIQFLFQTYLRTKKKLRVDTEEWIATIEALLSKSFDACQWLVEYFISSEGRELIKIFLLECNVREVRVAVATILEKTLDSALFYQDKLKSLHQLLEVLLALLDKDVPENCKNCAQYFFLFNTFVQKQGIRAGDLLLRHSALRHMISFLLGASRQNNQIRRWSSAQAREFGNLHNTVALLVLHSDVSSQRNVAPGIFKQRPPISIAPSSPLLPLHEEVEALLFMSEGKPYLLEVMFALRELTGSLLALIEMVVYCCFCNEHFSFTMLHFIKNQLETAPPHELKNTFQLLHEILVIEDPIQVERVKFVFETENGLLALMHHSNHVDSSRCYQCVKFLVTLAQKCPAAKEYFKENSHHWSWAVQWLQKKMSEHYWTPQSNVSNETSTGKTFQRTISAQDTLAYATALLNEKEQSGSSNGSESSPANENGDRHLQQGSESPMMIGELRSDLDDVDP
# Outline: as §1
# USP25 = target: T3, USP25 (UniProt Q9UHP3)
# T3 sequence (whole entry): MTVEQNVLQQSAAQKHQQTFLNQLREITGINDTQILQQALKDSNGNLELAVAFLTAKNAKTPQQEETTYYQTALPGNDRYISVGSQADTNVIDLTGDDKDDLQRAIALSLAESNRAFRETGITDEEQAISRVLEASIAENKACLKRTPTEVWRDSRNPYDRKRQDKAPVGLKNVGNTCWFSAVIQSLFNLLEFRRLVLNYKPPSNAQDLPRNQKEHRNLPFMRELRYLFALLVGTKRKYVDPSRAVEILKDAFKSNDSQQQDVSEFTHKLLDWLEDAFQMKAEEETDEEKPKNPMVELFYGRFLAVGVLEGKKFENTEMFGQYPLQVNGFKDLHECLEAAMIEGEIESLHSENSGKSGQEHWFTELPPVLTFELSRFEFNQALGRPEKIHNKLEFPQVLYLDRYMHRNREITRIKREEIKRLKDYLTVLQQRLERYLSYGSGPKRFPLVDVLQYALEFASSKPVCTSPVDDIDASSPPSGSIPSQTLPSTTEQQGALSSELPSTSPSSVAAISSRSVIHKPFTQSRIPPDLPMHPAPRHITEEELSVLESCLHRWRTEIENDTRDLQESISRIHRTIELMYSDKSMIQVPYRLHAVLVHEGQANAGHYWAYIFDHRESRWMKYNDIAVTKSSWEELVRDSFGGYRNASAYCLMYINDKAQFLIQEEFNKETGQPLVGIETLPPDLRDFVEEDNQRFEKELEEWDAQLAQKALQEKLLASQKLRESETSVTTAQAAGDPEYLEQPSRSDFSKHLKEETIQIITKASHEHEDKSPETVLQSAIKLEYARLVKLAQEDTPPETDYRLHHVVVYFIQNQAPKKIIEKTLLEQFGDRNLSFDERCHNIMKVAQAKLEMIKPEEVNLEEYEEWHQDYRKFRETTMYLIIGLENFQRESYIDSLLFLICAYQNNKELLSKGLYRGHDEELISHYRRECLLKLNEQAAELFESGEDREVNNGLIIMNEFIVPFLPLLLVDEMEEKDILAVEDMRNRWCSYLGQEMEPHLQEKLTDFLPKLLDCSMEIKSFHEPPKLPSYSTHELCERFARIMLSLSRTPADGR
# Outline: as §1
# USP28 = target: T4, USP28 (UniProt Q96RU2)
# T4 sequence (whole entry): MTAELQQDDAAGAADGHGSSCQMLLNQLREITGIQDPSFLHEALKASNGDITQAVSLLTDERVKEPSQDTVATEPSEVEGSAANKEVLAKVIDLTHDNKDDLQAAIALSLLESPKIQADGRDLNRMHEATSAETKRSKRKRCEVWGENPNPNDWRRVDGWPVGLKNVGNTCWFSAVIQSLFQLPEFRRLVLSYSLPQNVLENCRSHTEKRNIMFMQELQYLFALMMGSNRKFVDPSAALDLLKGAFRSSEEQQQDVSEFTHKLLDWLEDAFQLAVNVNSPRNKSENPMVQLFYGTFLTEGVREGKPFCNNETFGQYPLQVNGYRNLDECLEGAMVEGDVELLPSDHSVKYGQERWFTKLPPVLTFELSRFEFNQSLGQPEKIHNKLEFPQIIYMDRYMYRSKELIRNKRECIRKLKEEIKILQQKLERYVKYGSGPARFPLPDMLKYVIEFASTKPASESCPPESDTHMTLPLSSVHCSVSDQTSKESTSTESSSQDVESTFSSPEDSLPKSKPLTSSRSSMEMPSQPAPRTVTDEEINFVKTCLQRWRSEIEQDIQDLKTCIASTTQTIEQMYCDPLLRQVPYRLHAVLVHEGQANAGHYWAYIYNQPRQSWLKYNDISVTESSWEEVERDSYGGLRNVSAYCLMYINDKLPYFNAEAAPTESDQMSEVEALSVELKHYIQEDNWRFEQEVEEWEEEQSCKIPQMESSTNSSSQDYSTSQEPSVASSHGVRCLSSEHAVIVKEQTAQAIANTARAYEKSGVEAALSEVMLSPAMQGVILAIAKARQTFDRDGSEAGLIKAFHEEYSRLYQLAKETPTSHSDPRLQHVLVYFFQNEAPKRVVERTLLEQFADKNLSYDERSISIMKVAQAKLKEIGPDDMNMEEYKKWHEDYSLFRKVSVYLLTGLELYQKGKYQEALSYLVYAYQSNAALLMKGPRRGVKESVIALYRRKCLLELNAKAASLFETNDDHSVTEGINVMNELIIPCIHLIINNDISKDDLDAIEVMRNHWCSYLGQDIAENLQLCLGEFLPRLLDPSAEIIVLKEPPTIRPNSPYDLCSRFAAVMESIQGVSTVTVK
# Outline: as §1
structure (smiles),measurement,setting,value
N#Cc1cnn(-c2ccccc2)c1NC(=O)CCl,log2 ratio of Biotin-Ahx-Ub-VS probe labelling,USP19,-0.232
same,log2 ratio of Biotin-Ahx-Ub-VS probe labelling,USP22,0.00637
same,log2 ratio of Biotin-Ahx-Ub-VS probe labelling,USP24,-0.338
same,log2 ratio of Biotin-Ahx-Ub-VS probe labelling,USP25,-2.88 (active)
same,log2 ratio of Biotin-Ahx-Ub-VS probe labelling,USP28,-2.37 (active)
